According to PubChem BioAssay (NCI):
This is part of a sample that, as a whole, favours compounds with a hit. Of some 83,000 tested, about 20% had one in any assay.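 For each line, cells grew in 96-well plates with the test compound present at a single concentration for 48 hours.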 A number with no mark means an inactive call. The source made the active and inactive calls. Rule for the calls: active = growth percent below 10; inactive = the rest.

Experiments:
Experiment in all cases: NCI-60 one-dose screen, 48 h (100 = growth as untreated, 0 = no growth, -100 = all killed)
Conditions in all cases: 10 µM unless noted
NCI-H226 lung = test system: NCI-H226 lung
NCI-H322M lung = test system: NCI-H322M lung
HOP-62 NSCLC = test system: HOP-62 NSCLC
NCI-H460 lung = test system: NCI-H460 lung
HOP-92 NSCLC = test system: HOP-92 NSCLC
NCI-H522 lung = test system: NCI-H522 lung
A549/ATCC NSCLC = test system: A549/ATCC NSCLC
786-0 renal = test system: 786-0 renal
COLO 205 colon = test system: COLO 205 colon

Compound	growth (NCI-H226 lung) [%]	growth (NCI-H322M lung) [%]	growth (HOP-62 NSCLC)	growth (NCI-H460 lung)	growth (HOP-92 NSCLC)	growth (NCI-H522 lung)	growth (A549/ATCC NSCLC)	growth (786-0 renal)	growth (COLO 205 colon) [%]
CCC(=O)Nc1ccc(Cl)c(Cl)c1	102	93.5	93.7%	111%	76.8%	84.7%	92.5%	91.1%	107
O=C(Nc1ccc(Br)cc1)c1cc(Br)cc(Br)c1O		13.7	-4.33% (active)	-25.3% (active)	-30.7% (active)	-3.18% (active)	6.64% (active)	-12.3% (active)	102
O=C(Nc1ccc([N+](=O)[O-])cc1)C(Cl)(Cl)Cl	97.8	90.1	96.9%	104%	88%	106%	94%	96.6%	107
Cc1cccc(N2CCN(C(C)C#N)CC2)c1 (stereo not drawn)	96.6	93.8	107%	109%	91.4%	88.9%	107%	90.3%	105
CNC(=O)Oc1ccc(N(C)C)cc1C(C)C	92.6	91.1	99.5%	107%	100%	92.2%	94.9%	102%	115
CCOP(=O)(Nc1ccc2c(c1)/C(=N/NC(N)=S)c1ccccc1-2)OCC	97.6	132	117%	104%	96.1%	95.4%	99.5%	104%	96.3
